From the supplement of paper PMC10849652
About 8,800 targets were measured; listed, in parts, are those with a hit and a random draw of the rest. About 0.5% of all pairs of compound and target were hits.

Key:
Assay in all cases: log2 fold change, soluble protein after heating vs DMSO (PISA); higher = thermal stabilisation; K562 lysate, 10 uM; active = over 0.2 and 3.5 SD of the protein, either way, in both replicates (recomputed)
[1] = compound: C1=CC=C(C=C1)[C@H](COC2=CC3=C(C=C2)NC(=O)N3)NC(=O)C4=CC=CN(C4=O)CC5=CC(=C(C=C5)F)F
How it was run: (§1)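 Quantification was by TMTpro 16plex LC-MS/MS with equalised channel sums, applied to the supernatant after 21,000xg for 90 min. Samples were crude K562 extract at 1 mg/mL protein in PBS pH 7.4 with 1 mM MgCl2, treated with 10 μM compound for 30 min, heated for 3 min across 48°C-58°C, pooled and brought to 0.5% NP-40 at 4°C. Values are log-two fold changes in thermal stability relative to solvent controls, from duplicates.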

[2] = compound: CC1=C(SC2=C1C(=N[C@H](C3=NN=C(N32)C)CC(=O)N)C4=CC=C(C=C4)Cl)C
How it was run: as §1

[3] = compound: CC1=C2C(=CC=C1)N=C(N(C2=O)C3=CC=CC=C3C)CN4C=NC5=C(N=CN=C54)N
How it was run: as §1

[4] = compound: Cc1sc2c(c1C)C(c1ccc(Cl)cc1)=N[C@@H](CC(=O)OC(C)(C)C)c1nnc(C)n1-2
How it was run: as §1

[5] = compound: c1ccc([C@@H]2C[C@H]2NC2CCNCC2)cc1
How it was run: as §1

Measured: log2 fold change

FIBP (UniProt O43427)
Sequence of UniProt O43427 (O43427 whole entry, looked up): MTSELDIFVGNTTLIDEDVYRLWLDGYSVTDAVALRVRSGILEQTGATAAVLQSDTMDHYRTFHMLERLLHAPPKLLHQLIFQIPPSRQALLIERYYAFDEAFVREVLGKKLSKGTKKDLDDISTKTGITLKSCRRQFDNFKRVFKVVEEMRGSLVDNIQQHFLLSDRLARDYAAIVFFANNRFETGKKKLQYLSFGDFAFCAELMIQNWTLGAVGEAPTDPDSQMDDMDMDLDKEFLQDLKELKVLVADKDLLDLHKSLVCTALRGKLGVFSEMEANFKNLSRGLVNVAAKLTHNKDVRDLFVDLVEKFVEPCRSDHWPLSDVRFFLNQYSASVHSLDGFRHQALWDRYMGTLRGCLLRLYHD
inactive: [1] -0.018 | [2] 0 | [3] -0.044 | [4] -0.027 | [5] -0.002

ERAL1 (UniProt O75616)
Sequence of UniProt O75616 (O75616 whole entry, looked up): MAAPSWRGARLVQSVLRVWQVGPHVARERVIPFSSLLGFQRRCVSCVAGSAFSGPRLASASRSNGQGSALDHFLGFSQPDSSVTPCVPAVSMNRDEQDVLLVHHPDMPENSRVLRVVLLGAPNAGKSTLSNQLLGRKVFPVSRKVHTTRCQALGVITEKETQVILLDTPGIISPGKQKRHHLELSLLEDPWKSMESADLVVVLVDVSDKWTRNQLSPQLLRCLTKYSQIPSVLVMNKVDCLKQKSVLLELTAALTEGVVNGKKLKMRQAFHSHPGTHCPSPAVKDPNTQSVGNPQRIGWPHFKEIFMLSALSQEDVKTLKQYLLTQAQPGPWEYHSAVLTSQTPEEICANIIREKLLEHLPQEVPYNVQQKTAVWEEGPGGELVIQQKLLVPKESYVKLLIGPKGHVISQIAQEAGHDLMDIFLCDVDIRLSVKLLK
inactive: [1] -0.048 | [2] 0.033 | [3] 0.007 | [4] 0.009 | [5] 0.075

FBLL1 (UniProt A6NHQ2)
Sequence of UniProt A6NHQ2 (A6NHQ2 whole entry, looked up): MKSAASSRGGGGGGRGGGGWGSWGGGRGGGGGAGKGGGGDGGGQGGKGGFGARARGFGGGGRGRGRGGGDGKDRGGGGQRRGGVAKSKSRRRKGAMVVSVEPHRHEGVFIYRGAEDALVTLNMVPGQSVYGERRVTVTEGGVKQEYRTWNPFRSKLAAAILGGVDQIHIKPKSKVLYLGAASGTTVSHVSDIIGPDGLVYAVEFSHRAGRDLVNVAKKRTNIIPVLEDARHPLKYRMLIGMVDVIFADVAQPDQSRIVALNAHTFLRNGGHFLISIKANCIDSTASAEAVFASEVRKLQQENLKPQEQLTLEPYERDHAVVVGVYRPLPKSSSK
inactive: [1] -0.017 | [2] 0.013 | [3] 0.037 | [4] -0.002 | [5] -0.062

FIG4 (UniProt Q92562)
Sequence of UniProt Q92562 (Q92562 whole entry, looked up): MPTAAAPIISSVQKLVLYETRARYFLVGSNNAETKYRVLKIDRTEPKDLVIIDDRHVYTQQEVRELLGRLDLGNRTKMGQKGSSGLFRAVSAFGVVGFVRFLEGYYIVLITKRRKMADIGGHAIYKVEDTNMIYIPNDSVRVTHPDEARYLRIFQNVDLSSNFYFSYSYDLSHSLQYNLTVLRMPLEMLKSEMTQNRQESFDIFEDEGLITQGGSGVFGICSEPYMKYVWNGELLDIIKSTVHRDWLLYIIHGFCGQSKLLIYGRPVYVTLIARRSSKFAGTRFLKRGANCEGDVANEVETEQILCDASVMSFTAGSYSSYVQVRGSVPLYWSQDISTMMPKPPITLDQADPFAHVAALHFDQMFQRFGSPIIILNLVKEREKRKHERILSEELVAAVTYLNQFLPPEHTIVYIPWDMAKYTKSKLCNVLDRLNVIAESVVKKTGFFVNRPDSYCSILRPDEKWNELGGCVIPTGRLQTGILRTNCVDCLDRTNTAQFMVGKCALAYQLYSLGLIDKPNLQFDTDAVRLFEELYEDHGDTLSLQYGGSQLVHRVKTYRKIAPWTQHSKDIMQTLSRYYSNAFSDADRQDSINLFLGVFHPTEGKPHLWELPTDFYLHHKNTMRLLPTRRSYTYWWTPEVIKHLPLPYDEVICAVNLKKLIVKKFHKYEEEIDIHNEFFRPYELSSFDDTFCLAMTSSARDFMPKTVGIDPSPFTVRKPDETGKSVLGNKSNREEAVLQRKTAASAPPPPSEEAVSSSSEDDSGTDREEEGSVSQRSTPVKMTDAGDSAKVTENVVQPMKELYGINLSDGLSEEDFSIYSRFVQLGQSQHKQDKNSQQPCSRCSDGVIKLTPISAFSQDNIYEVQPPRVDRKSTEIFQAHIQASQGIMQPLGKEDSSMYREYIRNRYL
inactive: [1] -0.107 | [2] -0.108 | [3] 0.037 | [4] 0.039 | [5] -0.037

FOXJ3 (UniProt Q9UPW0)
Sequence of UniProt Q9UPW0 (Q9UPW0 whole entry, looked up): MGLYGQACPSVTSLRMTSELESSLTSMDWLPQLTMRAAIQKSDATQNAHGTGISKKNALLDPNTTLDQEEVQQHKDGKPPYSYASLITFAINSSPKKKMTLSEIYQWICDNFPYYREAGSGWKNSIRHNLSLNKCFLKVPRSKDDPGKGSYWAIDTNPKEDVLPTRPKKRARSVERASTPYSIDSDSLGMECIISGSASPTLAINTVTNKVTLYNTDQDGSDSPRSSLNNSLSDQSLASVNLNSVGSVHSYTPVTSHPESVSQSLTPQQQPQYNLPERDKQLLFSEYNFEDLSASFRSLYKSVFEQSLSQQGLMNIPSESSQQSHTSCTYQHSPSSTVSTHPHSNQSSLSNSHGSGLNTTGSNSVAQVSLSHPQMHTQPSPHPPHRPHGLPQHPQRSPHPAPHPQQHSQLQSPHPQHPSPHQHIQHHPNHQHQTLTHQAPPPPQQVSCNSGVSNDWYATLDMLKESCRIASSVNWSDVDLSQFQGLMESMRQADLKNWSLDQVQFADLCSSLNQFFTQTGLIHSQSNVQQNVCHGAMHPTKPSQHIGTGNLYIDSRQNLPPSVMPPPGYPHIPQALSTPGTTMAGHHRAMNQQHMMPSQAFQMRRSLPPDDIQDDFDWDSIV
inactive: [1] 0.004 | [2] -0.072 | [3] 0.013 | [4] -0.021 | [5] -0.026

EIF2AK2 (UniProt P19525)
Sequence of UniProt P19525 (P19525 whole entry, looked up): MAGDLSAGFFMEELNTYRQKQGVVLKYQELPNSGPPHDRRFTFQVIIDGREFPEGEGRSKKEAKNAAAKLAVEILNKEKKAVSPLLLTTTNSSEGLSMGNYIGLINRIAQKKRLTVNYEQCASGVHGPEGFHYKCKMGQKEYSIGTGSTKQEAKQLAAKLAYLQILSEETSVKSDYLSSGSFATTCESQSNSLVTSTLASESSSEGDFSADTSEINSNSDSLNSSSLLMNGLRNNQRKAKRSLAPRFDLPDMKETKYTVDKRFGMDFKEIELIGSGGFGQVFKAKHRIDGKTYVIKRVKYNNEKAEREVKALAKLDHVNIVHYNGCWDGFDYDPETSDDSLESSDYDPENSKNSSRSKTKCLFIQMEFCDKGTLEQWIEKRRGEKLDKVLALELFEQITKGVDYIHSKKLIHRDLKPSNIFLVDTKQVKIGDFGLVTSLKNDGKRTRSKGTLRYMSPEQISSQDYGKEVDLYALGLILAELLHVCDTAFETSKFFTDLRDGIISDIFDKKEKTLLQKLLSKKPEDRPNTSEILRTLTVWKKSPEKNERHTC
inactive: [1] 0.01 | [2] -0.002 | [3] -0.027 | [4] 0.216 | [5] 0.03

ECH1 (UniProt Q13011)
Sequence of UniProt Q13011 (Q13011 whole entry, looked up): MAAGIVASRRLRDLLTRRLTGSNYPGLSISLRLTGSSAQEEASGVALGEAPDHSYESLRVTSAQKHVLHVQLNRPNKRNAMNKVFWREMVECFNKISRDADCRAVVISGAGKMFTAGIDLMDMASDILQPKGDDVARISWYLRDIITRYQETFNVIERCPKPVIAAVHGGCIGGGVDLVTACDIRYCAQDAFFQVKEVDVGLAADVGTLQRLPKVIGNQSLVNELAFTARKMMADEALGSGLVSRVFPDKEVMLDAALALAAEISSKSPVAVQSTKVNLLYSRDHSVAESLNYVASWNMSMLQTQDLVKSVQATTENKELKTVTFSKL
inactive: [1] -0.059 | [2] 0.008 | [3] -0.006 | [4] -0.026 | [5] 0.012

FBXO9 (UniProt Q9UK97)
Sequence of UniProt Q9UK97 (Q9UK97 whole entry, looked up): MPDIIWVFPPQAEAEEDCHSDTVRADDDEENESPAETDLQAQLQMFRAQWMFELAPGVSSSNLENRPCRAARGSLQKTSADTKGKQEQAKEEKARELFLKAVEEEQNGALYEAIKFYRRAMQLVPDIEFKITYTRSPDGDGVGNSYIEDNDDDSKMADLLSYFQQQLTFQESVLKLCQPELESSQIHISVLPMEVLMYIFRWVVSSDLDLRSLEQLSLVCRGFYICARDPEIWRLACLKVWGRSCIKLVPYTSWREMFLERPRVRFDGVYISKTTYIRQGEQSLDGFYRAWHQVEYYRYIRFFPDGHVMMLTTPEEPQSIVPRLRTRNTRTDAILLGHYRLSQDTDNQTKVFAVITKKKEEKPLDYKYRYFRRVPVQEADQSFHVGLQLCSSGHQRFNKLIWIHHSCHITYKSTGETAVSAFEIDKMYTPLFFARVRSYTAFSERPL
inactive: [1] -0.07 | [2] -0.112 | [3] -0.002 | [4] 0.089 | [5] 0.095

EBP (UniProt Q15125)
Sequence of UniProt Q15125 (Q15125 whole entry, looked up): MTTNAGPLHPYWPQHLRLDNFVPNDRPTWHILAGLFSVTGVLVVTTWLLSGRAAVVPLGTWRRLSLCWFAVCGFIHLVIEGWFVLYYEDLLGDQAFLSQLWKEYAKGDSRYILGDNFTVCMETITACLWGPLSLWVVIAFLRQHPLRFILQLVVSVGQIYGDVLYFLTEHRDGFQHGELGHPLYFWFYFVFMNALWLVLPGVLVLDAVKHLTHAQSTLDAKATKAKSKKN
inactive: [1] -0.011 | [2] -0.061 | [3] 0.022 | [4] 0.09 | [5] -0.141
